Measurements published in PubChem BioAssay AID1981 (Southern Research Specialized Biocontainment Screening …, 2009).
Out of some 2,200 compounds screened, about 480 (22%) were called active. How the calls were made is not given here. The list is a sample of the results. Results with a measured potency or affinity are listed apart.

Assay: S. Typhimurium GFP fluorescence dose response in modified counterscreen for PhoP regulon inhibitor project (AID 1981)
Settings: 4 h; series mostly up to 150 µM

SMILES | outcome
C(=N\c1nc2ccccc2n1CCN1CCCCC1)/c1cccs1 | inactive
Cc1cccc(C(=O)Nc2nnc(Cc3c[nH]c4ccccc34)s2)c1 | inactive
CC1CN(C(=O)CCc2ccccc2)C(C)CN1C(=O)CCc1ccccc1 (centres undefined) | inactive
Cc1cccc(OCCSCc2nc3ccccc3[nH]2)c1 | inactive
Cc1ccc(Cn2cnc3ccccc32)cc1 | inactive
Cc1ccc(-c2nnc(SCC(=O)N3CCCc4ccccc43)n2N)cc1 | inactive
Clc1ccc(-c2cnc3n2CCC3)cc1 | inactive
O=[N+]([O-])c1ccc(N2CCN(CCOc3nonc3-c3ccccc3)CC2)c(Cl)c1 | inactive
Cc1occc1C(=O)n1cnc2ccccc21 | inactive
Nc1c(-c2ccccc2Cl)cnn1-c1cccc([N+](=O)[O-])c1 | inactive
C=C(C)C1Cc2cc3ccc(=O)oc3cc2O1 (centres undefined) | inactive
CCOC(=O)C1=C(C)N(CCO)C(=O)NC1c1cccc(O)c1 (centres undefined) | inactive
O=c1c2ccccc2nnn1Cc1ccccn1 | inactive
Cc1cc(C)c(C#N)c(SCC(O)CS(=O)(=O)Cc2ccccc2)n1 (centres undefined) | inactive
Nc1nnc(CC(=O)N/N=C\c2cc([N+](=O)[O-])ccc2O)s1 | inactive
Cc1cc(/C=N/NC(=O)c2cccc([N+](=O)[O-])c2)c(C)n1-c1ccc(Cl)cc1Cl | inactive
C/C(=N\NC(=O)C1CC1c1ccccc1)c1cccc([N+](=O)[O-])c1 (centres undefined) | inactive
Cc1ccc(N=Nc2ccc(O)c(/C=N\NC(=O)c3ccc(N)cc3)c2)cc1C | inactive
Cc1cc(C(=O)N/N=C/c2cc(Br)cc(Br)c2OC(=O)c2ccccc2)n[nH]1 | inactive
Cc1ccc2cccc(Oc3ncnc4scc(-c5ccccc5)c34)c2n1 | inactive
CN(C)c1ccnc(-n2cccc2/C=N/OCc2ccccc2)c1C#N | inactive
COc1ccc(OC)c(NC(=O)c2cc3c(Cl)nc4ccccc4c3s2)c1 | inactive
Cc1ccc(C)c(C(=O)NCc2ccncc2)c1 | inactive

SMILES | outcome
COc1ccc(CN=C2Nc3ccccc3CS2)cc1 | inactive
O=c1c2cc(Br)ccc2nc(-c2ccccc2)n1O | inactive
CN1CCCC(OC(=O)c2ccc(Cl)cc2)C1 (centres undefined) | inactive
NC(=S)c1cc2ccc(O)cc2oc1=O | inactive
OCCCNc1nc(-c2ccc(Cl)cc2)nnc1-c1ccc(Br)cc1 | inactive
CCn1c(CNC(=O)COc2ccc(C(C)C)cc2)nnc1SCC(=O)Nc1ccccc1 | inactive
FC(F)(F)c1cc(C(F)(F)F)c2ccc(Oc3ccccc3)nc2n1 | inactive
Cc1cc(C)c2c(c1)NC(=O)C2(O)CC(=O)c1cccs1 (centres undefined) | inactive
CC(C)(C)NC(=O)CSc1nnc(-c2ccncc2)o1 | inactive
COc1ccccc1/C=C1\CCCC2=C1Nc1nnnn1C2c1ccccc1OC (centres undefined) | inactive
COC(=O)c1sccc1NC(=O)CSc1ccccc1NS(=O)(=O)c1ccc(Cl)cc1 | inactive
O=[N+]([O-])c1ccc(NCCCNS(=O)(=O)c2ccccc2)c(Cl)c1 | inactive
CCC(C)C(NC(=O)OCc1ccccc1)C(=O)OCN1C(=O)c2ccccc2C1=O (centres undefined) | inactive
c1ccc(-c2ncnc3nc4n(c23)CCC4)cc1 | inactive
CCn1nnc(-c2ccccc2NC(=O)c2ccc(-n3cnnn3)cc2)n1 | inactive
Cc1cc(-c2csc(N)n2)c(C)n1C | inactive
COc1cc(NC(=O)Nc2cccc(Cl)c2)c(OC)cc1NC(=O)CN1CCCCC1 | inactive
Cc1cc(NCCN2CCOCC2)n2ncc(-c3ccccc3)c2n1 | inactive
CN(C)CCNc1nc(-c2ccccc2)nnc1C(F)(F)F | inactive
COc1cc(C2SCC(=O)N2c2nnc(C34CC5CC(CC(C5)C3)C4)s2)cc(OC)c1OC (centres undefined) | inactive
N#CCC1c2ccccc2CCN1C(=O)Nc1ccc(Cl)cc1 (centres undefined) | inactive
CC1(C)CC(=O)C=C(Nc2ccc(Br)cn2)C1 | inactive
COCCNC(=O)CSCc1c(F)cccc1Cl | inactive

SMILES | outcome
Cc1ccc(C(=O)Oc2cccc(NC(=O)c3cccs3)c2)cc1S(=O)(=O)N1CCOCC1 | inactive
NC(=O)c1ccccc1N=Cc1ccccn1 | inactive
Cc1cc(C)cc(NC(=O)CSc2nc3c(c(=O)[nH]2)CN(Cc2ccc(F)cc2)CC3)c1 | inactive
COC(=O)C1(O)CC(C(C)C)=NN1C(=O)c1ccc(Cl)cc1 (centres undefined) | inactive
Cc1cccc(CN(C)C)c1OC(=O)N(C)C | inactive
Cc1ccc(/C=C2\SC(=S)N(Cc3ccccc3)C2=O)o1 | inactive
COc1ccc(NC2=Nc3cccc4cccc2c34)cc1 | inactive
Oc1cccc2ccc[n+](CC(O)Cn3c4ccccc4c4ccccc43)c12 (centres undefined) | inactive
O=C(CSc1ncnc2ccccc12)Nc1cc(S(=O)(=O)N2CCCCC2)ccc1Cl | inactive
COc1ccc(NS(=O)(=O)c2cc(C)ccc2NC(=O)c2cc(C)oc2C)cc1 | inactive
COc1ccc(C)cc1C(=O)CCC(=O)Nc1ccccc1N1CCOCC1 | inactive
O=C(CN1CCC(NC(=O)c2cccc(F)c2)CC1)NCc1ccccc1F | inactive
CCn1cc(C(=O)NCc2ccncc2)c(=O)c2cc(F)c(N3CCN(C(=O)c4ccco4)CC3)cc21 | inactive
CCCOc1ccc(C(=O)N2CCCC2C(=O)O)cc1 (centres undefined) | inactive
CCCOc1ccc(C(=O)CCC(=O)OCC(=O)N2CC(=O)Nc3ccccc32)cc1 | inactive
O=C(Nc1nc(-c2ccncc2)cs1)C1c2ccccc2Oc2ccccc21 | inactive
O=C1c2[nH]nc(-c3ccccc3O)c2C(c2ccc(F)cc2)N1Cc1ccco1 (centres undefined) | inactive
CCCCNC(=O)OC1CCS(=O)(=O)C1 (centres undefined) | inactive
COC(=O)c1ccccc1NC(=O)NCc1ccc2c(c1)OCO2 | inactive
O=C(CN1CCCCCC1)Nc1cccc(Br)c1 | inactive
C=CCSc1nnc(-c2ccc(Cl)cc2Cl)o1 | inactive
CCCCCOc1ccc(NC(=O)C(=O)NCCC2=CCCCC2)cc1 | inactive
Cc1ccc(OCC(=O)N2CCN(S(=O)(=O)c3ccccc3)CC2)c([N+](=O)[O-])n1 | inactive

SMILES | outcome
Cc1nc(CC(=O)c2ccc(O)cc2O)cs1 | inactive
CCc1c(C)c2cc(Cl)c(O)c(CN3CCCCC3)c2oc1=O | inactive
Cc1onc(-c2c(F)cccc2Cl)c1C(=O)Nc1cccc(Cn2cccn2)c1 | inactive
NC(CSC12CC3CC(CC(C3)C1)C2)C(=O)O (centres undefined) | inactive
Cn1c(CN2CCCCC2)nc2cc(NS(=O)(=O)c3ccc(Cl)cc3)ccc21 | inactive
COc1ccc2c(c1)[nH]c1c(N3CCN(Cc4ccc5c(c4)OCO5)CC3)ncnc12 | inactive
O=C(NCCNc1ccc([N+](=O)[O-])cc1C(F)(F)F)c1ccc(F)cc1 | inactive
COCCNS(=O)(=O)c1cccn1-c1ncc(C(F)(F)F)cc1Cl | inactive
CCCCn1c(SCC(=O)Nc2nnc(CC)s2)nc2c1c(=O)n(C)c(=O)n2C | inactive
CCn1nc(C(=O)NCc2ccco2)c(Cl)c1Cl | inactive
CCOC(=O)CSc1n[nH]c(NC(=O)c2cccc(C)c2)n1 | inactive
Cc1cccc(C(=O)NC(=S)Nc2ccc(N3CCOCC3)cc2)c1 | inactive
Cc1cc(C)c2nc(NNC(=O)c3ccc(S(=O)(=O)N4CCc5ccccc5C4)cc3)sc2c1 | inactive
O=C(O)CCCCCN1C(=O)c2ccc(C(=O)O)cc2C1=O | inactive
O=C(/C=C/c1ccccc1Cl)c1ccccc(=O)c1O | inactive
Cc1ccc(NC(=O)c2ccccc2)s1 | inactive
CC1=C(C(=O)Nc2cccnc2)C(c2ccccn2)n2nnnc2N1 (centres undefined) | inactive
Cc1cccnc1NC(=O)CCCN1C(=O)c2ccccc2C1=O | inactive
CC(=O)c1cccc(NC(=O)Nc2cccs2)c1 | inactive
CC1(C)CC(=O)C=C(Nc2ccccc2NC(=O)c2cnccn2)C1 | inactive
COc1ccc(N2CCN(C(=O)Nc3ccc(S(=O)(=O)N(C)C)cc3)CC2)cc1 | inactive
Cc1ccc(S(=O)(=O)N(CC(=O)N=Nc2c(O)[nH]c3ccccc23)c2ccc(C)c(C)c2)cc1 | inactive
NC(N)=Nc1nc(C2COc3ccccc3O2)cs1 (centres undefined) | inactive

SMILES | outcome
O=C(CSCc1nc2ccccc2[nH]1)Nc1ccc2ccccc2c1 | inactive
COc1cc(CNCc2ccccn2)ccc1OCC(=O)NC(C)(C)C | inactive
O=S(=O)(/N=C(/Nc1cccc2ccccc12)c1ccccc1)c1cccs1 | inactive
FC(F)(F)COc1nc(OCC(F)(F)F)nc(N2CCN(c3ccccc3)CC2)n1 | inactive
COc1cccc(C2CC(=O)Nc3cc(OC)c(OC)c(OC)c32)c1OC (centres undefined) | inactive
COCCn1c(-c2ccccc2F)n[nH]c1=S | inactive
C1=C(CCNc2ncnc3c2[nH]c2ccccc23)CCCC1 | inactive
COc1ccc(C(=O)NCCC2=CCCCC2)cc1OC | inactive
O=C(NC1CCCCC1)n1c(=O)oc2ccc(Cl)cc21 | inactive
COc1ccc(C2C(C(=O)c3cccs3)=C(O)C(=O)N2c2nnc(C)s2)cc1OC (centres undefined) | inactive
Nc1ccc2c(c1)C(=O)N(CC1CCCO1)C2=O (centres undefined) | inactive
c1ccc(CNc2c3c(nc4ccccc24)CCC3)cc1 | inactive
CCc1ccc(Nc2nc(N)nc(CSc3nc4ccccc4s3)n2)cc1 | inactive
Cc1cccc(N2CCc3c2nc2ccccc2c3N)c1 | inactive
Oc1cccc(Nc2c3ccccc3nc3ccccc23)c1 | inactive
CCOc1ccc(Nc2nc(NCCN3CCOCC3)nc(OC)n2)cc1 | inactive
CCOC(=O)c1cnc2ccccc2c1Nc1ccc2c(c1)OCCO2 | inactive
Cc1cccc(Nc2nc(N)nc(CN3CCN(c4ccccc4)CC3)n2)c1 | inactive
Cc1cccc(Nc2c3c(nc4ccccc24)CCC3)c1 | inactive
CC1(C)CC(=O)C(C=Nc2ccc(Cl)cn2)=C(O)C1 | inactive
Cc1cc(C)n(-c2ccc(C(=O)OCC(=O)Nc3ccc([N+](=O)[O-])cc3)cc2)n1 | inactive
O=C(NCCc1ccc(Cl)cc1)/C(=C/c1cccnc1)NC(=O)c1ccccc1 | inactive
